Our source for the growth values is PubChem BioAssay (NCI).

The panel holds about 83,000 compounds, 20% with a hit somewhere; the sample as a whole holds those more often.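 The endpoint reported here, percent growth, reads 100 for growth as untreated, 0 for no net growth and -100 for all cells dead.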 Values without a mark were called inactive. Calls of active or inactive are those of the source. How the source made its calls: active means growth percent below 10; inactive means the rest.

Test systems include HCT-15 colon; HT29 colon; SNB-75 CNS; SNB-19 CNS; U251 CNS; PC-3 prostate; SK-MEL-5 melanoma; LOX IMVI melanoma; SK-MEL-28 melanoma; UACC-62 melanoma.
Assay in all cases: NCI-60 one-dose screen, 48 h (100 = growth as untreated, 0 = no growth, -100 = all killed)
Details in all cases: 10 µM unless noted

With `COc1ccc(-c2cc(-c3ccc(Cl)cc3)nc3nc(N)nn23)cc1`, the growth with HCT-15 colon is 90.2%; in the experiment on HT29 colon it was 99.5%; in the experiment on SNB-75 CNS, 104%; with SNB-19 CNS it was 91.5%; with U251 CNS, 91%; in the experiment with PC-3 prostate it was 106%. In addition, the results for the growth in the experiment with SK-MEL-5 melanoma, in the experiment on LOX IMVI melanoma and in the experiment on SK-MEL-28 melanoma were 93.6%, 105% and 116%, respectively.

As to `C=C(C)C(=O)O[C@H]1C[C@@]2(C)OC(=CC2=O)[C@H](C)[C@H](O)[C@H]2OC(=O)C(=C)[C@@H]21`, the growth with HCT-15 colon is 32.6%; with HT29 colon it was 95.6%; in the experiment with SNB-75 CNS, 77.2%; with SNB-19 CNS, 106%; with U251 CNS, 86.6%; in the experiment with PC-3 prostate, 79.7%. For the same compound, the growth in the experiment with SK-MEL-5 melanoma is 88.2%; in the experiment on LOX IMVI melanoma it was 57.7%; in the experiment on SK-MEL-28 melanoma, 61.7%.

As for `CCOC(=O)c1c(NCC(=O)Nc2cccc(Cl)c2)sc2c1CCCC2`, the growth with HCT-15 colon was 66.4%; in the experiment on HT29 colon, 101%; with SNB-75 CNS, 59.5%; in the experiment on SNB-19 CNS it was 82.7%; in the experiment with U251 CNS it was 63.6%; in the experiment on PC-3 prostate, 73.6%. Besides, the growth with SK-MEL-5 melanoma is 84.5%; with LOX IMVI melanoma, 35.3%; in the experiment with SK-MEL-28 melanoma, 89.5%.

Consider `NC(=O)c1c(NC(=O)c2cccc(OC(F)(F)F)c2)sc2c1CCC(=O)C2`, for which the growth in the experiment with HCT-15 colon is 19.2%; in the experiment with HT29 colon, 40.3%; in the experiment with SNB-75 CNS, 43.6%; with SNB-19 CNS, 43.1%; with U251 CNS it was 28.7%; with PC-3 prostate it was 21.3%. Further, the growth with SK-MEL-5 melanoma is 95.4%; in the experiment on LOX IMVI melanoma it was 28.5%; with SK-MEL-28 melanoma it was 82.6%.

Take `C=C(C)[C@@H]1CC[C@]2(C(=O)ON)CC[C@]3(C)[C@H](CC[C@@H]4[C@@]5(C)C/C(=C/c6ccc(Br)cc6)C(=O)C(C)(C)[C@@H]5CC[C@]43C)[C@@H]12`: the growth with HCT-15 colon is 57.8%; in the experiment with HT29 colon, 71.5%; in the experiment on SNB-75 CNS, 104%; in the experiment on SNB-19 CNS it was 78.2%; in the experiment on U251 CNS, 70.8%; in the experiment with PC-3 prostate it was 45.8%. The growth in the experiment with SK-MEL-5 melanoma is 86.1%; in the experiment on LOX IMVI melanoma it was 69.7%; in the experiment on SK-MEL-28 melanoma, 84.7%.

As for `CCOC(=O)C1=C(C)N=C2Sc3ccccc3N2C1c1ccccc1` (configuration not stated), the growth in the experiment with HCT-15 colon was 77.8%; in the experiment with HT29 colon, -72.7% (active); with SNB-75 CNS, 87.1%; in the experiment on SNB-19 CNS, 95.5%; with U251 CNS, 103%; in the experiment on PC-3 prostate, 78.2%. The growth in the experiment with SK-MEL-5 melanoma is 85.8%; in the experiment on UACC-62 melanoma, 65.8%; in the experiment on LOX IMVI melanoma, 84.3%; with SK-MEL-28 melanoma, 109%.

With `N/C(=N\OC(=O)CSc1nc2ccccc2s1)c1ccc2ccccc2c1`, the growth in the experiment on HCT-15 colon is 101%; in the experiment with HT29 colon it was 103%; in the experiment with SNB-75 CNS, 86.7%; in the experiment with SNB-19 CNS it was 99.9%; with U251 CNS, 96.4%; in the experiment with PC-3 prostate, 93.6%. For the same compound, the results for the growth in the experiment with SK-MEL-5 melanoma, with LOX IMVI melanoma and with SK-MEL-28 melanoma were 101%, 99.8% and 106%, respectively.

Turning to `O=C1NC(=O)c2c1c1c3ccccc3ccc1c1[nH]c3ccccc3c21`, the growth with HCT-15 colon is 13.4%; in the experiment on HT29 colon it was 13.4%; in the experiment on SNB-75 CNS, -7.05% (active); in the experiment on SNB-19 CNS, 3.4% (active); in the experiment with U251 CNS, 11.1%; with PC-3 prostate it was 1.07% (active). Besides, the growth in the experiment with SK-MEL-5 melanoma is -18.1% (active); in the experiment with UACC-62 melanoma it was 15.2%; in the experiment with SK-MEL-28 melanoma it was 18.9%.

Regarding `COc1ccccc1/C=C/C(=O)c1nnn(-c2ccc(C(=O)O)cc2)c1C`, the growth is 71.6% in the experiment on HCT-15 colon; 106% with HT29 colon; 89.1% with SNB-75 CNS; 87.9% in the experiment with SNB-19 CNS; 86.4% with U251 CNS; 93.2% in the experiment with PC-3 prostate. Also, the growth is 95.7% with SK-MEL-5 melanoma, 66.1% in the experiment on LOX IMVI melanoma and 97.3% in the experiment with SK-MEL-28 melanoma.

Take `NS(=O)(=O)c1ccc(Nc2nc(N/N=C/c3ccc(F)cc3)nc(Nc3ccccc3)n2)cc1`: the growth was 79.3% in the experiment with HCT-15 colon; 4.73% (active) in the experiment with HT29 colon; 96.4% in the experiment on SNB-75 CNS; 69.9% in the experiment with SNB-19 CNS; 11.9% in the experiment on U251 CNS; 39.9% in the experiment with PC-3 prostate. For the same compound, the growth in the experiment on SK-MEL-5 melanoma is 38.1%; in the experiment on LOX IMVI melanoma, 60.6%; in the experiment on SK-MEL-28 melanoma, 63.3%.

With `COc1ccc2c(C3=C(c4cn(C)c5ccccc45)C(=O)NC3=O)coc2c1`, the growth in the experiment with HCT-15 colon is 20%; with HT29 colon, 6.25% (active); with SNB-75 CNS, 17.6%; with SNB-19 CNS, 37.9%; in the experiment with U251 CNS, 15.8%; with PC-3 prostate it was 21.9%. Besides, the growth is 42.4% in the experiment with SK-MEL-5 melanoma, 29.5% in the experiment with UACC-62 melanoma, 34.8% in the experiment with LOX IMVI melanoma and 65.2% in the experiment with SK-MEL-28 melanoma.

As to `O=C(NNc1nc2cc(F)cc(F)c2n2cccc12)c1ccncn1`, the growth in the experiment on HCT-15 colon was 25.3%; with HT29 colon, 23.8%; in the experiment with SNB-75 CNS, 19.3%; in the experiment with U251 CNS, 9.14% (active); with PC-3 prostate, 33.6%; in the experiment with SK-MEL-5 melanoma it was -4.3% (active). In addition, the growth was 3.64% (active) in the experiment with UACC-62 melanoma, 6.37% (active) in the experiment with LOX IMVI melanoma and 22.9% in the experiment on SK-MEL-28 melanoma.

For the compound `N#C/C(=C\c1ccc(N2CCCCC2)cc1)C(=O)Nc1sc2c(c1C#N)CCC2`, the growth was 95% in the experiment on HCT-15 colon; 98.8% with HT29 colon; 86.8% in the experiment with SNB-75 CNS; 99.2% with SNB-19 CNS; 96.8% with U251 CNS; 91.5% in the experiment with PC-3 prostate. Besides, the results for the growth in the experiment on LOX IMVI melanoma and with SK-MEL-28 melanoma were 89.8% and 95.2%, respectively.

With `O=C(Cn1cc(CN2C(=O)c3ccc([N+](=O)[O-])cc3C2=O)nn1)Nc1ccc(F)cc1Cl`, the growth with HCT-15 colon is 99.5%; in the experiment with HT29 colon, 102%; with SNB-75 CNS it was 92.6%; in the experiment with U251 CNS it was 97.3%; with PC-3 prostate, 92.6%; with SK-MEL-5 melanoma, 101%. Further, the growth in the experiment on UACC-62 melanoma is 92.3%; in the experiment with LOX IMVI melanoma, 107%; in the experiment on SK-MEL-28 melanoma, 99.9%.
